Source: PubChem BioAssay AID1421 (Emory University Molecular Libraries Screening Center, 2008)
In all, about 1,300 compounds went through this assay and about 140 (11%) were called active. The rule behind the calls is not given here. The list is a sample of the results. Measured potencies and affinities stand elsewhere.

Each compound was assayed against Prostaglandin E2 receptor EP2 subtype (Homo sapiens) (UniProt P43116) (assay: compounds shifting PGE2 potency at EP2 – cell-based, human EP2, PGE2 EC50 shift, dose response (AID 1421)). Details: EP2-expressing cells, PGE2 EC50 shift by compound; at 20 µM.
Prostaglandin E2 receptor EP2 subtype (Homo sapiens), sequence (P43116 whole entry, looked up): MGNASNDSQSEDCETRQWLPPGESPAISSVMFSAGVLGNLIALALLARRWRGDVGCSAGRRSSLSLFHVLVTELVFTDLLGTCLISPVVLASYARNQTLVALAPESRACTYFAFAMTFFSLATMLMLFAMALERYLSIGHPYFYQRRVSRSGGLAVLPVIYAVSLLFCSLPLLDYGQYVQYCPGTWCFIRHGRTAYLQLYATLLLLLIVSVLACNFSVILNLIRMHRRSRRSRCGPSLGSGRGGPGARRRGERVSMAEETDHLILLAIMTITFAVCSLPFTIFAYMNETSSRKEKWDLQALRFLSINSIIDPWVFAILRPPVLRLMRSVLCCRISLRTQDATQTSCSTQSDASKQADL

PGE2 EC50 with compound, inactive:
Cc1ccc2cccc(NC(=O)c3ccc(Br)o3)c2n1 0.12 nM
Cc1cccc(-c2nc(=S)c3c(n2Cc2ccco2)CCCC3)c1 0.55 nM
CN(CC(=O)Nc1ccccc1Oc1ccccc1)Cc1ccccc1F 0.3 nM
COc1ccccc1CN(C)CC(=O)Nc1ccccc1-c1ccccc1 0.72 nM
CC(C)c1nc(SCc2c(F)cccc2Cl)c2c(=O)n(C)c(=O)n(C)c2n1 0.23 nM
CC1CN(c2nc3ccccc3cc2-c2ccccc2)CC(C)O1 (centres undefined) 0.31 nM
CCCCn1c(-c2csc(CCC)c2)n[nH]c1=S 0.43 nM
CCCc1cc(-c2n[nH]c(=S)n2Cc2ccccc2)cs1 0.76 nM
Cc1ccc(C(=O)N2N=C(c3ccccc3)CC2(O)C(F)(F)F)o1 (centres undefined) 0.31 nM
CCOc1cc(/C=N/NC(N)=O)ccc1OC(=O)c1ccc(C)cc1 0.42 nM
Cc1ccc2nc(-c3ccncc3)cc(-c3ccccc3)c2c1 0.17 nM
Nc1nc(Cc2ccccc2)nc(Cc2ccccc2)c1-c1ccccc1 0.43 nM
CC(C)c1ccc(OCC(=O)NC(=S)Nc2ccc3c4c(cccc24)CC3)cc1 18.6 nM
O=c1c2c(n3nnnc3n1-c1ccccc1)-c1ccccc1CC21CCCC1 0.77 nM
Nn1cnc2c(c1=O)C1(CCCCC1)Cc1ccccc1-2 0.34 nM
CCCn1c(SCC(=O)Nc2sc(C)c(C)c2C(=O)OCC)nc2c1c(=O)n(C)c(=O)n2C 0.47 nM
CCCCN1C=C(C(=O)OC)C(c2ccccc2Cl)C(C(=O)OC)=C1 0.38 nM
COc1ccc(C(=O)c2cnc3ccccc3c2-c2ccccc2)cc1 0.79 nM
CCCCOc1c(Br)cc(/C=N/O)cc1OCC 0.48 nM
O=C(CSc1nnc(-c2cc3ccccc3cc2O)n1Cc1ccco1)c1ccc(F)cc1 0.83 nM
COC(=O)c1c(NC(=O)CSc2nnc(-c3cccnc3)n2Cc2ccco2)sc(C)c1C 0.69 nM
CC(=O)c1ccc(S(=O)(=O)NCCCC(=O)NCCc2ccccn2)cc1 0.92 nM
CC(C)Cc1nc2sc3c(=O)[nH]cnc3c2c2c1CCC2 0.65 nM
C#CCSc1nc(Cc2ccc(Cl)cc2)nc2ccccc12 0.25 nM
Cc1cc(C(=O)CSc2nc3ccccc3c(=O)n2C)c(C)n1Cc1ccc2c(c1)OCO2 0.29 nM
CC(C)CCn1c(N2CCN(c3cccc(Cl)c3)CC2)nc2c1c(=O)[nH]c(=O)n2C 0.57 nM
COc1ccc(Cn2c(-c3ccc(OC)cc3)nc3ccccc32)cc1 0.8 nM
Clc1ccc(Cn2c(/C=C/c3ccco3)nc3ccccc32)cc1 0.66 nM
N#CCSc1nc2sc3c(c2c(=O)n1C1CCCCC1)CCCC3 0.32 nM
